The inhibition is the change of the read-out against control, counted positive when it falls.

In all, about 290,000 compounds went through this assay and about 3,500 (1.2%) were called active. What follows is part of a selection rich in actives, with near analogues and random picks from the rest. A number with no mark means an inactive call.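 Rule for the calls: active = inhibition above the campaign mean inhibition over all tested compounds plus 3 SD (cut at about 28% in these data); inactive = the rest.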

In the test the test system is M18 aspartyl aminopeptidase (Plasmodium falciparum 3D7). In words: PfM18AAP inhibitors, malaria aminopeptidase, primary screen, biochemical, QFRET, recombinant enzyme (AID 1822).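 Note: 0% = plate median of test compound wells and 100% = 2 mM ZnCl2.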 Particulars: H-Glu-NHMec fluorogenic cleavage, at 7.35 µM, active compounds read high.
For `CC(=O)N(C)c1ccc(NC(=O)C(F)(F)F)cc1`, the inhibition is -1.27%. Take `O=C(Nc1ccnn1C1CCN(Cc2cccc(OCCO)c2)CC1)C1CCCC1`: the inhibition was -3.2%. `CCc1cc(=O)oc2c(C)c(OCC(=O)NCCN3CCOCC3)ccc12`: the inhibition is -0.48%. Take `Cc1nc2ccc(S(=O)(=O)NC(C(=O)N3CCCCCC3)C(C)C)cc2s1` (stereo unspecified): the inhibition was -0.39%. On to `CC/C(C)=N/Nc1nc2sc3c(c2c(=O)[nH]1)CC(C)(C)OC3`, for which the inhibition is 48.8% (active).

As to `Cc1ccc(-n2[nH]c(C)c(/C=N/NC(=O)c3cccc([N+](=O)[O-])c3)c2=O)cc1C`, the inhibition was 1.83%. Turning to `CCOC(=O)c1ccc(NC(=S)N2CCN(c3ccccn3)CC2)cc1`, the inhibition was 0.52%. Consider `CCN(CC)CCCNC(=O)c1cc2c(=O)[nH]c3ccc(C)cc3c2s1`, for which the inhibition is 0.43%.

`O=C(Nn1cnnc1)c1cc(Cl)ccc1Cl`: the inhibition is 54.6% (active). The figure for `Cc1ccc(C)c(NC(=S)NNC(=S)Nc2ccc(C(C)C)cc2)c1` is 3.44%; for `Oc1c(C(c2cccs2)N2CCN(c3ccc(F)cc3)CC2)sc2ncnn12` (stereo unspecified) it is 16.4%; for `Cc1cc(=O)n2nc(N3CCCC(C(=O)NCc4cccc(Cl)c4)C3)sc2n1` (stereo unspecified) it is 0.59%. The figure for `C/C(=C\C(=O)c1ccccc1)Nc1cccc(O)c1` is 31% (active); for `O=S(=O)(c1ccc(-c2ccno2)s1)N1CCCCC1` it is 11%; for `O=C(NNS(=O)(=O)c1ccc(F)cc1)C1CCCCC1` it is -0.96%. `CCOc1ccc(CNC(=O)CCC(=O)N2CCSc3ccccc32)cc1`: the inhibition was 6.53%. As for `Cc1cc(-c2n[nH]c(=S)n2/N=C/c2ccco2)n[nH]1`, the inhibition is 6.34%.

As for `COc1ccccc1OCc1nc2ccccc2s1`, the inhibition is 2.93%. `COC(=O)[C@@H]1CCCN1C(=O)c1cc(COc2cccc3cccnc23)on1`: the inhibition was 3.55%. As to `Cc1ncc(CC(=O)n2cc(C(=O)c3cc(Cl)ccc3O)cn2)s1`, the inhibition was 29.3% (active). `CCC(CC)c1nnc(NC(=O)/C=C/c2ccco2)s1`: the inhibition was 2.71%. Turning to `Cc1ccc(N(C(=O)CNC(=O)c2ccco2)C(C(=O)NC2CCCC2)c2ccncc2)cc1` (stereo unspecified), the inhibition is 0.63%. `Cc1cc(NC(=O)CCC(=O)N(Cc2ccccc2)C(C(=O)NC2CCCC2)c2ccc(C)o2)no1` (stereo unspecified): the inhibition was 8.33%. In the case of `S=C(c1ccc(-c2ccccc2)o1)N1CCCCC1`, the inhibition is 30.8% (active). The figure for `O=C(CN1CCN(c2ccc(F)cc2)CC1)Nc1ccccc1` is -7.36%. `COc1cc(CC(=O)N2CCC(n3nccc3NC(=O)C3CC3)CC2)cc(OC)c1OC`: the inhibition was 1.44%. Under `CCOC(=O)c1cccc(NC(=O)CCc2nnc3ccc(N4CCOCC4)nn23)c1` stands -1.08%.

Regarding `CC(=O)Nc1ccc(NC(=O)[C@@H](NC(=O)c2cccc(C)c2)C(C)C)cc1`, the inhibition is -0.5%. For `O=C(Nc1cccnc1)c1cc(Cl)ccc1Cl`, the inhibition is -0.24%. `Cc1ccc(-n2c(C)nnc2SCC(=O)NC2CC2)cc1`: the inhibition is 6.7%. As to `COc1ccc2c(CC(=O)N3CCc4cc(OC)c(OC)cc4C3)coc2c1`, the inhibition is 3.64%. The figure for `O=C(CNC(=O)C1COc2ccccc2O1)N/N=C/c1cc(Br)c(O)c(Br)c1` (stereo unspecified) is 10.4%; for `COC(=O)NNC1=CC(=O)CC(C)(C)C1` it is 9.27%; for `CC(C)=CCN1CCN(CCCc2ccccc2)CC1CCO` (stereo unspecified) it is -4.62%. Under `CCN1/C(=C/C(=S)Nc2ccccc2)Sc2ccccc21` stands 46.3% (active); under `O=S(=O)(c1ccc(Br)cc1)c1nc(-c2ccccc2)oc1N1CCOCC1`, -11.7%. As for `CCOC(=O)C(CC)/C(C)=N\NC(=O)c1cccc(C)c1` (stereo unspecified), the inhibition was -12.1%. With `Cc1cc(C)c(S(=O)(=O)Nc2c(C)n(C)n(-c3ccccc3)c2=O)cc1[N+](=O)[O-]`, the inhibition was 1.79%.

Regarding `COC(=O)c1ccc(NC(=O)CSc2nc(N)c(NC(=O)c3ccc(Br)o3)c(=O)[nH]2)cc1`, the inhibition was 0.86%. Consider `COc1cccc2cc(C(=O)NCc3ccc(C)cc3)c(=N)oc12`, for which the inhibition was 3.31%. Regarding `Cn1c(=O)c([N+](=O)[O-])c(Oc2ccccc2)c2ccccc21`, the inhibition is 24%. For `Cc1ccc(-n2c(N)c(C(=O)N3CCOCC3)sc2=S)c(C)c1`, the inhibition was 4.98%.

In the case of `Clc1cc(-c2ccc(/C=N/n3cnnc3)o2)ccc1Br`, the inhibition is -0.09%. Turning to `O=C(N/N=C/c1ccc(OC(=O)c2ccccc2Cl)cc1)c1ccc(O)cc1`, the inhibition was 8.47%. As for `CN(C)[C@@H]1C(=O)C(C(N)=O)=C(O)[C@@]2(O)C(=O)C3=C(O)c4c(O)ccc(Cl)c4[C@@H](O)[C@H]3C[C@@H]12`, the inhibition is 37% (active). Regarding `CCC(CC)c1nnc(NC(=O)C2CCN(C(=O)c3ccco3)CC2)s1`, the inhibition is 31.2% (active). Consider `COc1ccc(-c2csc(NC3OC(=O)c4ccccc43)n2)cc1` (stereo unspecified), for which the inhibition was 3.33%. On to `COc1ccccc1-c1nnc(SCC(=O)Nc2ccccc2)o1`, for which the inhibition is 17.1%. On to `Brc1cc(/C=N/n2cnnc2)oc1Br`, for which the inhibition was 13.5%. `COC(=O)c1ccc(CN2C(=O)NC(c3ccccc3)(c3ccccc3)C2=O)o1`: the inhibition was 0.97%. Under `O=C(CSc1n[nH]c(-c2cccnc2)n1)Nc1ccnc2ccccc12` stands -2.9%.

On to `CCS(=O)(=O)C1=NSC2=NC(=O)/C(=C\c3ccc(OS(=O)(=O)c4ccccc4)cc3)C(=N)N21`, for which the inhibition was 5.46%. On to `CC(C)CCN(C(=O)c1csnn1)C(C(=O)NC1CCCC1)c1ccccc1` (stereo unspecified), for which the inhibition was 5.8%. Take `COc1ccc(C(=O)CCC(=O)Nc2ccc(Cl)cc2)cc1`: the inhibition is -1.71%.

`CC(=O)Nc1ccc(N2CCOCC2)c(C(=O)Nc2cccc(C)c2)c1`: the inhibition is 4.11%. Turning to `Cc1ccc(Nc2nnc(SCC(=O)c3cc4ccccc4o3)s2)cc1C`, the inhibition was 6.69%. Regarding `Cc1ccc2c(c1)c1ncn(Cc3ccc(F)cc3)c(=O)c1n2C`, the inhibition was -2.55%. In the case of `COC(=O)c1ccc(OC(=O)c2cnccn2)cc1`, the inhibition is 5.19%. As to `O=S(=O)(NC1CC1)c1ccc(F)c(F)c1`, the inhibition was -0.16%. In the case of `Clc1ccc(Cc2nn3c(-c4ccncc4)nnc3s2)cc1`, the inhibition was 8.22%.

`Cc1nc2ccc(S(=O)(=O)NCC(=O)O)cc2s1`: the inhibition is 51.8% (active).

As for `O=c1[nH]n2c(=O)c3c([nH]c2c1N=Nc1ccccc1)CCC3`, the inhibition was 31.3% (active). `COc1ccc(Cc2nnc(N/N=C/c3ccccc3O)[nH]c2=O)cc1OC`: the inhibition was 54.3% (active).

Take `COc1ccc(CNc2nc3c(c(=O)[nH]c(=O)n3C)n2Cc2ccccc2)cc1`: the inhibition is 7.49%.

Turning to `N#Cc1ccc(C(c2nnnn2CCc2ccccc2)N2CCCCCC2)cc1` (stereo unspecified), the inhibition was -9.05%. For the compound `CCOC(=O)c1c(N)sc2c1CCCC2=O`, the inhibition was 13.3%. On to `CCC(C)NC(=O)CSC1=Nc2ccccc2C2=NC(CCC(=O)NCc3ccco3)C(=O)N12` (stereo unspecified), for which the inhibition is -0.47%. For `O=C(O)C1CCN(c2ccc([N+](=O)[O-])cc2[N+](=O)[O-])CC1`, the inhibition is -4.27%.

Take `Oc1ccc(Cl)cc1/C=N/c1nc2ccccc2[nH]1`: the inhibition was 0.82%. As for `COc1ccc(Cl)cc1NC(=O)CCS(=O)(=O)c1ccc(Br)cc1`, the inhibition was -8.04%. For the compound `Cc1cc(C)c2nc(N(CCN(C)C)C(=O)/C=C/c3cccs3)sc2c1`, the inhibition was 0.71%. As to `Nc1nnn(CC(=O)N/N=C/c2ccc(O)cc2)n1`, the inhibition was 7.09%. Turning to `Cc1cc(OCc2cc(C(=O)NCc3cc(C(C)C)no3)no2)cc(C)c1Cl`, the inhibition is -17.4%. With `CN(C)S(=O)(=O)c1ccc2oc(SCC(=O)Nc3ccccc3F)nc2c1`, the inhibition is 2.13%.

Consider `Cc1cc(C)n2nc(CNS(=O)(=O)c3c(F)c(F)c(F)c(F)c3F)nc2n1`, for which the inhibition is 2.95%. In the case of `O=C(COc1ccc([N+](=O)[O-])cc1Cl)Nn1cnnc1`, the inhibition was 33% (active). As for `CC(=O)Nc1cccc(C(=O)OCN2C(=O)c3ccccc3C2=O)c1`, the inhibition was 1.1%.

Regarding `COc1ccc(/C=C/C(=O)Nc2cccnc2)cc1OC`, the inhibition was -3.57%. Turning to `O=C1CCN(CCCc2ccccc2)CCN1CCO`, the inhibition is 10.1%.

Turning to `COc1ccc(OC)c2sc(NC(=O)C3COc4ccccc4O3)nc12` (stereo unspecified), the inhibition was -7.49%.

For the compound `CCOC(=O)C1(CCOc2ccccc2)CCN(Cc2ccc(C#CCCO)cc2)CC1`, the inhibition was 3.95%. As for `Cc1cc([N+](=O)[O-])c(-c2ccc(/C=N/n3cnnc3)o2)cc1Cl`, the inhibition is 40.4% (active). `CC(C)C1Cc2c(sc3c2c(=O)n(-c2ccccc2)c2nncn32)CO1` (stereo unspecified): the inhibition was 9.11%. The figure for `O=C(CO/N=C/c1ccccc1O)NNC(=O)c1ccccc1Cl` is 43.1% (active); for `CSc1ccc(S(=O)(=O)NCc2ccc(Cl)cc2)cc1` it is 5.25%. As to `COc1ccc(NC(=O)ON=C2c3ccccc3-c3ccccc32)cc1`, the inhibition is -2.03%. Turning to `CC(=O)c1ccc(NC(=O)Nc2ccc([N+](=O)[O-])cc2C)cc1`, the inhibition is -10.5%. On to `COc1ccc(C(=O)O/N=C(\N)c2ccccn2)cc1[N+](=O)[O-]`, for which the inhibition is -11.1%.

With `CCSc1nc2sc3c(c2c(=O)[nH]1)CC(C)(C)OC3`, the inhibition is -5.01%. `CC(C(=O)Nc1ccc(O)c(C(=O)O)c1)N1C(=O)/C(=C/c2cccs2)SC1=S` (stereo unspecified): the inhibition is 30.4% (active). The figure for `CC(C)CN(CC(C)C)CC(O)CN(c1ccccc1)S(=O)(=O)c1ccccc1[N+](=O)[O-]` (stereo unspecified) is 2.89%.

On to `O=C(CSc1ncn[nH]1)Nc1nsc(-c2ccccc2)n1`, for which the inhibition is 34.3% (active). For `CC1CC2=C(CC1/C=N/NC(N)=S)C(C)(C)CCC2` (stereo unspecified), the inhibition was 30.5% (active).

As to `CC(OC(=O)c1ccc2noc(-c3ccccc3)c2c1)C(N)=O` (stereo unspecified), the inhibition is 31.9% (active). Consider `O=C1C=CC(=O)N1c1ccc(N2CCCCC2)cc1`, for which the inhibition is 35.3% (active). Regarding `Cc1ccc(S(=O)(=O)N2CCCC(C(=O)N3CCN(C)CC3)C2)cc1` (stereo unspecified), the inhibition is -0.92%.

The values above are taken from PubChem BioAssay AID1822 (The Scripps Research Institute Molecular Screening Center, 2009).
